Test results: ChEMBL document CHEMBL3988442, “University of Dundee, Small-Polar-MMV Screening Library” (2021)
Hit rate of the full screen: of about 69,000 compounds, about 950 (1.4%) showed an effect of 50% or more. This excerpt belongs to a sample that is enriched for strong results.

Test system: Mycobacterium tuberculosis
Experiment: Cornell M. t heat shock assay; note: in the data most compounds retested in dose-response had high values
Assay type: functional, organism-based
Design: dose or concentration left out as unconfirmed

Compared with `Cl.c1csc(-c2noc(C3CNC3)n2)c1`, `Cc1cnn(CCNCc2nc(-c3ccsc3)oc2C)c1` is lower in “Percent Effect” value: 3.28% for the first, -4.227% for the second.

First: O=C(O)C(F)(F)F.O=C(O)C(F)(F)F.O=C(O)C(F)(F)F.c1cnn(C[C@@H]2C[C@@H]3CN(CC4CC4)CC[C@@H]3N2c2nccs2)c1
Second: O=C(O)C(F)(F)F.O=C(O)C(F)(F)F.O=C(O)C(F)(F)F.c1cncc(COCc2cncc3c2CCN(Cc2ccoc2)C3)c1
The “Percent Effect” value of the first is lower: -5.195% for the first, 2.729% for the second.

Going from `O=C(O)CC(O)(CC(=O)O)C(=O)O.OC1CCCN(Cc2ccnc(-c3cccnc3)n2)C1` (centres undefined) to `O=C(O)C(F)(F)F.O=C(c1cnccn1)N1CCC2(CC1)CCN(Cc1ccccn1)C2=O`, the “Percent Effect” value falls from -5.175% to -24.58%.

Going from `CCOC1COC2(CCN(Cc3cccc(C#N)c3)CC2)C1.O=C(O)C(F)(F)F` (centres undefined) to `CCN1CCOCC12CCN(C(=O)Cc1ccccc1)CC2.O=C(O)C(F)(F)F`, the “Percent Effect” value falls from -5.189% to -16.25%.

Compared with `N#Cc1ccc(N2CCCC3(CCC(=O)N3CC3CC3)CC2)nc1.O=C(O)C(F)(F)F` (centres undefined), `O=C(O)C(F)(F)F.O=C(O)C(F)(F)F.c1cncc(C2COC3(CCN(CC4CCOCC4)CC3)C2)c1` (centres undefined) is lower in “Percent Effect” value: 42.6% for the first, -13.27% for the second.

Compared with `Cc1csc(N(C)C(=O)C(c2c(F)cccc2Cl)N(C)C)n1` (centres undefined), `CN(C(=O)C(c1c(F)cccc1Cl)N(C)C)c1nccs1` (centres undefined) is lower in “Percent Effect” value: 16.08% for the first, -3.774% for the second.

First: CN(C)C(C(=O)Nc1nccs1)c1c(F)cccc1Cl (centres undefined)
Second: Cc1oc(-c2ccsc2)nc1CNC(C)Cn1cccn1 (centres undefined)
The “Percent Effect” value of the first is higher: 71.6% for the first, -16.19% for the second.

First: Cl.FC(F)CNc1cnc(C2CCNCC2)cn1
Second: COc1cccc(Nc2nc(C3CCNCC3)c3ccccn23)c1.Cl
The “Percent Effect” value of the first is lower: 9.975% for the first, 10.85% for the second.

First: CN(C)CCn1c2c(ccc1=O)CC(NCc1cnn(C)c1)CC2.O=C(O)C(F)(F)F.O=C(O)C(F)(F)F (centres undefined)
Second: CNC(=O)CN1CC[C@H]2CN(C(=O)c3cc[nH]n3)C[C@H]2C1.O=C(O)C(F)(F)F
The “Percent Effect” value of the first is higher: 21.9% for the first, 6.516% for the second.

Going from `Cc1cnn(CC(C)NCc2nc(-c3ccsc3)oc2C)c1` (centres undefined) to `COc1cccc(Nc2nc(-c3ccncc3)nc3c2CNCC3)c1.Cl`, the “Percent Effect” value falls from 59.87% to 9.794%.

Going from `CC(C)Nc1nc(N2CCCC2)nc2c1CN(c1ncc(F)cn1)CC2` to `Fc1cccc(Nc2nc(N3CCCC3)nc3c2CNCC3)c1`, the “Percent Effect” value rises from 18.45% to 102.4%.

Compared with `Oc1nc(N2CCOCC2)nc2c1CCN(Cc1cccc(F)c1)CC2`, `COc1cccc(Nc2nc(N3CCCC3)nc3c2CNCC3)c1.Cl` is higher in “Percent Effect” value: -9.224% for the first, 69.1% for the second.
